Screens as filed in PubChem BioAssay.
HttQ103 aggreg: mutant huntingtin aggregation inhibition; Potency, µM (top dose mostly 46.1 µM), without a hit: at the top dose activity change, negative = inhibition, most hits filed as inhibitors; PC12 HttQ103-GFP aggregates, Acumen cytometry, 40 h; hit rate 1.1% among 220,000; also: potency is read from the fitted curve at half-maximal effect; % is scaled to controls: 0 for no effect and ±100 for the full control effect; nearly all actives have a fitted effect of over 60% in size
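Ecdysone-promoter PC12 model expressing HTT exon 1 Q103 fused to GFP, induced by tebufenozide at 100 nM final. Compounds titrated; aggregates sized 1–25 µm scored on a 488 nm laser cytometer.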
IMPase cell inh: IMPase inhibition in cells | P97697 | CHO-M1 cells, IP1 accumulation, HTRF TR-FRET ratio | inhibition (IP1 accumulation), % at 46.1 µM | 120,000 tested, under 10 active | AID 901; active = well fitted curve in the direction sought with a large enough effect in the signal ratio, not every such curve was filed as active; inconclusive = small, poorly fitted or top-dose-only effect, or a change in a side signal; inactive = no such curve, though single readings can be large or run the other way; the % refers to the signal ratio;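 also: cells stimulated with carbachol in lithium chloride buffer; plate controls were DMSO basal wells for no effect and reference inhibitor wells for full effect; higher means more IMPase inhibition seen as more IP1 and lower FRET ratio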
Target sequence (P97697 whole entry, looked up): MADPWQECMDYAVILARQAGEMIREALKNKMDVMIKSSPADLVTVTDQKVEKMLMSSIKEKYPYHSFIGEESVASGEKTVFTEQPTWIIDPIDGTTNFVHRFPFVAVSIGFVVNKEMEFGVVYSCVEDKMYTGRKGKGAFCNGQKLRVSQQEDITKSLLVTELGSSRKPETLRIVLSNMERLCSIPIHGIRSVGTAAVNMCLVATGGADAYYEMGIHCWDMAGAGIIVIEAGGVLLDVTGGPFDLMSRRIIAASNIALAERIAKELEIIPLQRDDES
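The IP-One HTRF competitive assay in carbachol-stimulated CHO-M1 cells quantifies cellular IP1. Compounds spanned up to 46 uM final, and activity is expressed as AC50 from concentration-response fits of the ratio and donor data.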
ALDH1A1 block: inhibitors of human aldehyde dehydrogenase 1A1; P00352; Purified ALDH1A1, NADH fluorescence, propionaldehyde substrate; Potency, µM (series often up to 75.3 µM), inactives show top-dose activity, negative = inhibition, actives largely listed as inhibitors; hit rate 7.3% among 220,000; AID 1030; active = well fitted inhibition curve with a large enough effect, not every such curve was filed as active; inconclusive = small, poorly fitted or top-dose-only effect, or another doubt; inactive = no such curve, though single readings can be large or run the other way;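 also: potency is read from the fitted curve at half-maximal effect; plate controls were no enzyme wells and a reference inhibitor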
HTT ATP protect: Huntington cell model cytoprotection by ATP luminescence | PC12 HTT-Q103 induced, cytoprotection, ATP luminescence, 40 h | Potency, µM (titrated, usually from 56.4 µM), for inactives: cytoprotection (ATP increase), most hits filed as activators | hit rate 0.14% among 230,000 | AID 1471; also: potency is read from the fitted curve at half-maximal effect; % of control where 0% means no effect; nearly all actives have a fitted effect of over 45% in size
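Rat PC12, Q103 Htt exon1-GFP fusion, ecdysone promoter; tebufenozide inducer 100 nM final; compound titration; qHTS, 1500 cells/well; ATPlite luminescent read.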
IMPase Li inh: cell-permeable IMPase inhibitors with lithium potentiation; Potency, µM (highest dose often 59.4 µM), without a hit: top-dose activity, negative = IMPase inhibition, usual class: inhibitors; AID 1457; hit rate 0.35% among 210,000; CHO-M1 cells, IP1 TR-FRET (IP-One), carbachol + lithium;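 also: IP1 builds up when IMPase is blocked and the TR-FRET signal falls; potency is read from the fitted curve at half-maximal effect; plate controls were basal vehicle for no effect and high inhibitor control for full effect; nearly all actives have a fitted effect of over 50% in size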
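CHO cells stably expressing M1 receptor (2000/well) were cultured 16–30 h, then exposed to compounds with a small lithium addition for 30 min at 37C. IP1 was measured by TR-FRET competition; AC50 from Hill fits.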
HPGD inh: HPGD (human) dehydrogenase inhibition; Potency, µM, for the others: top-dose activity change, negative = inhibition, most hits filed as inhibitors; purified HPGD, NADH fluorescence kinetic, PGE2 substrate; P15428; AID 894; hit rate 4.3% among 150,000; active = well fitted inhibition curve with a large enough effect, not every such curve was filed as active; inconclusive = small, poorly fitted or top-dose-only effect, or another doubt; inactive = no such curve, though single readings can be large or run the other way; also: potency is read from the fitted curve at half-maximal effect; % is scaled to controls: 0 for no effect and ±100 for the full control effect
Target sequence (P15428 whole entry, looked up): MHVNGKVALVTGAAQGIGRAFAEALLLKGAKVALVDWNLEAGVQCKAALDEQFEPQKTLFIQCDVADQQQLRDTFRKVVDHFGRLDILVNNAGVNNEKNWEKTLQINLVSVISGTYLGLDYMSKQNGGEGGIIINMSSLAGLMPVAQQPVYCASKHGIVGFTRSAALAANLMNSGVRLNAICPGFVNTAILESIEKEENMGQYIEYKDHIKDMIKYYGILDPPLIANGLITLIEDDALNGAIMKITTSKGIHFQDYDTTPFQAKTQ
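20 nM HPGD preincubated 15 min at room temperature with compound in 50 mM Tris-HCl pH 8, 0.01% Tween 20. Started with 1 mM NAD+ and 30 uM prostaglandin E2; NADH fluorescence (360/450 nm) read 5 times over 30-s intervals, last minus first.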
Active calls of the source: *; u = inconclusive; x = not tested or not shown; [ ] = dose if it differs, or a comment. An excerpt weighted towards active compounds, which were near 9.4% of everything screened. Unless noted, calls follow the shape of the dose curve; as a rule, active = well fitted curve in the direction sought with a large enough effect; inconclusive = small, poorly fitted or top-dose-only effect, or another doubt; inactive = no such curve, though single readings can be large; an effect the other way counts as inactive or inconclusive.

SMILES | HttQ103 aggreg | IMPase cell inh | ALDH1A1 block | HTT ATP protect | IMPase Li inh | HPGD inh
O=C(CCCn1c(SCC(=O)c2ccc(O)c(O)c2)nc2ccccc2c1=O)NCC1CCCO1 (centres undefined) | -10.3% | 12.2 | 17.8µM* | 2.9% | -11.0%[38.3 µM] | 5.01µM*
N#Cc1c(NC(=O)c2cnn3cccnc23)sc2c1CCCC2 | 18.7%[9.22 µM] | x | 12.6µM* | -45.8%[1.9 µM] | -0.4% | x
Cc1ccc(Nc2c(-c3cccs3)nc3nc(C)cc(C)n23)cc1 | x | -14.1 | x | x | x | x
COC(=O)Cc1[nH]nc2c1C1(C(=O)N(Cc3ccc(Cl)cc3)c3ccccc31)C(C#N)=C(N)O2 (centres undefined) | 23.0% | 4.8 | u | -3.8% | -8.4%[38.3 µM] | -4.1%
CC(C)C[C@@H](CC(=O)N[C@@H](CCCN)CC(=O)N[C@@H]1CCNC[C@H]1C(=O)N[C@H](CC(=O)N[C@@H](CCC(=O)O)CC(=O)O)Cc1c[nH]c2ccccc12)NC(=O)[C@@H]1CNCC[C@H]1N | x | x | -13.0% | 3.5%[1.9 µM] | 15.9% | -5.2%
C[N+](C)(C)c1ncnc2c1ncn2[C@@H]1CCCCO1 | x | x | -1.3%[13.5 µM] | 10.9%[10 µM] | -9.2% | -6.6%
Cc1cc(C)cc(N2C(=O)CN(Cc3sccc3C)C2=S)c1 | 16.5% | x | 0.4% | 14.8%[10 µM] | 3.1% | 28.2µM*
Cc1cc(C(=O)NP(=O)(N2CC(C)OC(C)C2)N2CC(C)OC(C)C2)c(C)n1C1CC1 (centres undefined) | 1.5% | x | -0.7% | 2.9%[10 µM] | 11.2% | x
Cc1cc(-c2n[nH]c(=S)n2/N=C/c2ccc(Cl)c([N+](=O)[O-])c2)n[nH]1 | u | x | 14.1µM* | -86.8%[10 µM] | -25.2% | 7.94µM*
CN(C)CCCN1C(=O)C(=O)/C(=C(/O)c2ccc(S(=O)(=O)N(C)C)cc2)C1c1ccncc1 (centres undefined) | x | x | 25.1µM* | x | x | -8.5%
CC1CCN(C(=S)c2ccccc2O)CC1 | -0.1% | 2.3 | u | -3.0% | 38.2%[38.3 µM] | 6.31µM*
COc1cccc(-c2nc(SCC(=O)Nc3ccc4c(c3)OCCO4)c(-c3ccc(C)cc3)[nH]2)c1 | x | 7.7 | x | x | x | x
CCOc1ccc(C2c3c(oc4cc(C)c(C)cc4c3=O)C(=O)N2CCCN2CCOCC2)cc1 (centres undefined) | u | -2.7 | 7.94µM* | -18.3% | 1.7%[38.3 µM] | -18.6%
O=C(Nc1nnc(COc2ccc(Cl)cc2)s1)C1CCCO1 (centres undefined) | -2.5% | -3.2 | 10µM* | -24.3%[0.074 µM] | 6.3% | 17.8µM*
COc1cc2ccccc2cc1C(=O)Nc1ccc2oc(-c3cc(Br)ccc3Cl)nc2c1 | x | -5.5 | x | x | x | x
COCCn1c(SCC(=O)c2c(-c3ccccc3)n(C)c3ccccc23)nnc1-c1ccncc1 | 15.3% | 9.6 | 20µM* | 7.9%[10 µM] | 5.9% | -8.8%
CC1Cc2ccccc2N1C(=O)c1ccc(N2CCCCC2)c([N+](=O)[O-])c1 (centres undefined) | u | 4.7 | 22.4µM* | 0.0%[10 µM] | 9.5% | -19.2%
CC(C)(C)NC(=O)C(c1ccc(I)cc1)N(CCN1CCOCC1)C(=O)CCCNC(=O)c1ccccc1 (centres undefined) | x | x | 1.7% | -38.7% | 2.0% | -5.0%
Cc1ccc(S(=O)(=O)NNC(=O)c2sc3nc(C)cc(C)c3c2-n2cccc2)cc1 | -0.1% | -1.4[1.84 µM] | 0.141µM* | 18.0%[10 µM] | 25.3%[38.3 µM] | -4.9%
CN(C)c1ncnc2c1ncn2C1OC(CO)C(O)C1O (centres undefined) | 4.47µM* | 1.1 | 6.8% | -103.4% | 17.1%[38.3 µM] | -7.9%
COc1cccc2c1C(=O)c1c(O)c3c(c(O)c1C2=O)C[C@@](O)(C(=O)CO)C[C@H]3O[C@H]1C[C@@H](N)[C@H](O)[C@@H](C)O1.[W] | x | x | -10.6%[13.5 µM] | -43.2%[10 µM] | -0.2% | -3.0%
Cn1cccc1/C=N/n1c(-c2ccc(Cl)cc2)n[nH]c1=S | 10.8% | 9.9 | 10.7% | 3.8%[10 µM] | -3.1% | 3.98µM*
C/C=C/c1ccc(OCCCNC(C)CC)c(OC)c1 (centres undefined) | 11.6% | 1.7 | 15.8µM* | 9.2% | 26.4%[38.3 µM] | -8.9%
Cc1ccc(CNc2nc3ccc(Cl)cc3n3nnnc23)cc1 | x | 3.0 | x | x | x | x
CCCN(CCC)C(=O)CC(c1ccccc1)c1ccco1 (centres undefined) | -2.0%[9.22 µM] | x | x | 9.9%[10 µM] | x | x
COc1cc2[nH]c(=S)n(Cc3ccccc3)c(=O)c2cc1OC | 17.1% | x | 4.47µM* | -10.6% | 8.3% | x
CC1CCN(S(=O)(=O)c2ccc3c(c2)oc(=O)n3CC(=O)N2c3ccccc3CC2C)CC1 (centres undefined) | -20.9% | -2.0 | 5.1% | 8.3% | 9.2%[38.3 µM] | -8.8%
CCc1cc2c(=O)n(Cc3ccco3)c(SCC(=O)N(C)C3CCS(=O)(=O)C3)nc2s1 (centres undefined) | 2.9% | x | 10µM* | -28.4% | 25.4% | x
CCOc1cc(C(=O)Nc2cccc3cccnc23)cc(OCC)c1OCC | x | 15.0 | x | x | x | x
